Source: the supplement of paper PMC10849652
Targets with a hit are over-represented here; the source holds about 7,900 in all. About 0.6% of all pairs of compound and target were hits. A number with no mark means an inactive call.

Legend:
Assay in all cases: log2 fold change, soluble protein after heating vs DMSO (PISA); higher = thermal stabilisation; K562 cells, 10 uM, 30 min; active = over 0.2 and 3.5 SD of the protein, either way, in both replicates (recomputed)
[1] = compound: CS(=O)(=O)c1ccc(-c2cnc(N)c(C(=O)Nc3ccccc3)n2)cc1
In short: (§1)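 Soluble protein was defined as the supernatant after 21,000xg for 90 min. It came from K562 cells at 2×10^6 cells/mL given 10 μM compound for 30 min, heated in aliquots for 3 min across 48°C-58°C, pooled, and extracted in PBS with 0.5% NP-40 at 4°C, and was quantified by TMTpro 16plex LC-MS/MS with equalised channel sums. Thermal stability against control samples, from duplicates, is reported as log2 fold change.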

crizotinib = compound: C[C@@H](Oc1cc(-c2cnn(C3CCNCC3)c2)cnc1N)c1c(Cl)ccc(F)c1Cl [crizotinib]
In short: as §1

[2] = compound: C[C@@H]1COCCN1C2=NC(=NC(=C2)C3(CC3)S(=O)(=O)C)C4=C5C=CNC5=CC=C4
In short: as §1

[3] = compound: C[C@H](C1=CC=C(C=C1)C(=O)NC2=C3C=CNC3=NC=C2)N
In short: as §1

duvelisib = compound: C[C@H](Nc1ncnc2nc[nH]c12)c1cc2cccc(Cl)c2c(=O)n1-c1ccccc1 [duvelisib]
In short: as §1

gandotinib = compound: Cc1cc(Nc2cc(CN3CCOCC3)c3nc(C)c(Cc4ccc(Cl)cc4F)n3n2)n[nH]1 [gandotinib]
In short: as §1

tozasertib = compound: Cc1cc(Nc2cc(N3CCN(C)CC3)nc(Sc3ccc(NC(=O)C4CC4)cc3)n2)n[nH]1 [tozasertib]
In short: as §1

[4] = compound: Cc1cc(SCc2sc(-c3ccc(C(F)(F)F)cc3)nc2C)ccc1OCC(=O)O
In short: as §1

doramapimod = compound: Cc1ccc(-n2nc(C(C)(C)C)cc2NC(=O)Nc2ccc(OCCN3CCOCC3)c3ccccc23)cc1 [doramapimod]
In short: as §1

ispinesib = compound: Cc1ccc(C(=O)N(CCCN)[C@@H](c2nc3cc(Cl)ccc3c(=O)n2Cc2ccccc2)C(C)C)cc1 [ispinesib]
In short: as §1

UniProt Q96LJ7, sequence (Q96LJ7 whole entry, looked up): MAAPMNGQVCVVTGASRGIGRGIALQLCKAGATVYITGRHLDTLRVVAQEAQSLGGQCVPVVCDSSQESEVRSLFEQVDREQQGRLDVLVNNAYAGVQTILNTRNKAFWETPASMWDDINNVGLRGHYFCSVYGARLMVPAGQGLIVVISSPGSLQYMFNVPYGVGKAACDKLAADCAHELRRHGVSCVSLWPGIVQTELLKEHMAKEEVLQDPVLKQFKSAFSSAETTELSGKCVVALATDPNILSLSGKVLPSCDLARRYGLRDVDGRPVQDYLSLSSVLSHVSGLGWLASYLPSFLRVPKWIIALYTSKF
UniProt Q9H2P9, sequence (Q9H2P9 whole entry, looked up): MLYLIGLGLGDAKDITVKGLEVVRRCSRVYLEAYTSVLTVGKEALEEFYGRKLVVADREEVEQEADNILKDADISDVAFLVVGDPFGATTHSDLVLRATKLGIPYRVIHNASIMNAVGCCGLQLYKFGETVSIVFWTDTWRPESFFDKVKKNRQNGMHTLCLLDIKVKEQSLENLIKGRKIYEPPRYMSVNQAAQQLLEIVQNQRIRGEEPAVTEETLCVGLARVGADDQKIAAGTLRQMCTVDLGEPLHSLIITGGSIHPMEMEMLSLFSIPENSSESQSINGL
UniProt Q9BQI3, sequence (Q9BQI3 whole entry, looked up): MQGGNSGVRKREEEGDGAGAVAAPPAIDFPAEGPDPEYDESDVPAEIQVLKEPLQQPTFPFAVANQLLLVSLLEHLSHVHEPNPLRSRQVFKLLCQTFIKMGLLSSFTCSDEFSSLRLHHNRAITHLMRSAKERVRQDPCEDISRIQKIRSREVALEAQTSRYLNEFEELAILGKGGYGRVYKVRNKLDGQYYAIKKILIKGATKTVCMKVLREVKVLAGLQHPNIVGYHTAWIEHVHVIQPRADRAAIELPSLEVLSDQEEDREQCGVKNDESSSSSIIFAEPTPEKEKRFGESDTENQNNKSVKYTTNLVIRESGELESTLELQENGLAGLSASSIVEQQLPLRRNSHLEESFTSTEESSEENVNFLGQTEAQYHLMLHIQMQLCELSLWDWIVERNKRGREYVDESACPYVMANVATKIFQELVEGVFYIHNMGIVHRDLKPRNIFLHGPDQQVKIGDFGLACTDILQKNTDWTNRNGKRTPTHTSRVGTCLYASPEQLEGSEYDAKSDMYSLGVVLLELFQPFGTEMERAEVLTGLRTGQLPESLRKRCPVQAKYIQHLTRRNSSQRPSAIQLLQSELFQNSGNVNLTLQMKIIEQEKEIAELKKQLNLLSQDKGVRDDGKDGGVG
UniProt O00471, sequence (O00471 whole entry, looked up): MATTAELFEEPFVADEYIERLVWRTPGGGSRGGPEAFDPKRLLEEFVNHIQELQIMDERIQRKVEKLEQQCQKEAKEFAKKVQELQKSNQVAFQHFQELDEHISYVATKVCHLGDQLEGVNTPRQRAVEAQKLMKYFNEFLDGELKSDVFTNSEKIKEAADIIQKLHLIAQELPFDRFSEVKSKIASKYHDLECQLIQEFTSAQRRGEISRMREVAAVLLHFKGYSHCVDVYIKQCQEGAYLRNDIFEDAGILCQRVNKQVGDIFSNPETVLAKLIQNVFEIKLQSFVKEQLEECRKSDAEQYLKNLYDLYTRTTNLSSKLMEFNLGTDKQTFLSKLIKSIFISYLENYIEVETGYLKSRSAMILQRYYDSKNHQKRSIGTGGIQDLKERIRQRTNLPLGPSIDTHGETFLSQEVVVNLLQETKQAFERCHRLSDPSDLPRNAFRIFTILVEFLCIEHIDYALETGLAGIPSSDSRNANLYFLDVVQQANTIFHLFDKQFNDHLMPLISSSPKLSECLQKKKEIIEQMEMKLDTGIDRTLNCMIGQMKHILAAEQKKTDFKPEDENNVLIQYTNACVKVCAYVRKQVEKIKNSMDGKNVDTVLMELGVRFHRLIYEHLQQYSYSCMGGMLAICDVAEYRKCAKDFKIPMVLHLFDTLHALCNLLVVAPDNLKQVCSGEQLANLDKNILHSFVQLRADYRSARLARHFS
UniProt P50570, sequence (P50570 whole entry, looked up): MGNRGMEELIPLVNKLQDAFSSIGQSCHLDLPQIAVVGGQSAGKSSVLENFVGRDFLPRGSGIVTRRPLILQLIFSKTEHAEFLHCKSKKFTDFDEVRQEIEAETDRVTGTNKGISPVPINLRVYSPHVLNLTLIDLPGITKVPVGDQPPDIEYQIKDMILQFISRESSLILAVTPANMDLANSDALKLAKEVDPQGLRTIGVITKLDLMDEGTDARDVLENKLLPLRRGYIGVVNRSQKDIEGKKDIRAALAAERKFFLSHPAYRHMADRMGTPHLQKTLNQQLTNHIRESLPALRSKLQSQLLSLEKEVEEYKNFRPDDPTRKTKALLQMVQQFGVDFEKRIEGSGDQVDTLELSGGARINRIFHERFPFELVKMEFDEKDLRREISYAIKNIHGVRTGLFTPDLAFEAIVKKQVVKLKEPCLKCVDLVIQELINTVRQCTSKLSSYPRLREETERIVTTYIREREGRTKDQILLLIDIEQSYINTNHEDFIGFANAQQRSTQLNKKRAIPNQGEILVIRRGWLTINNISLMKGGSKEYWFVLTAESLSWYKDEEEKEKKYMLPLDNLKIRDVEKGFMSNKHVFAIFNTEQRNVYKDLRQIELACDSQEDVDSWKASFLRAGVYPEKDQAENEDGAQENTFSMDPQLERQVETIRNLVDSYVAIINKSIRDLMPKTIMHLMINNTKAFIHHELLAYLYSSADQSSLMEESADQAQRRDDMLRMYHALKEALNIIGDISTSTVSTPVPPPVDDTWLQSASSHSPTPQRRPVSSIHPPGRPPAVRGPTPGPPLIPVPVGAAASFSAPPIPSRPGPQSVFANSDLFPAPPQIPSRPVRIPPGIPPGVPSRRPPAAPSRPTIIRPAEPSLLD
UniProt Q99615, sequence (Q99615 whole entry, looked up): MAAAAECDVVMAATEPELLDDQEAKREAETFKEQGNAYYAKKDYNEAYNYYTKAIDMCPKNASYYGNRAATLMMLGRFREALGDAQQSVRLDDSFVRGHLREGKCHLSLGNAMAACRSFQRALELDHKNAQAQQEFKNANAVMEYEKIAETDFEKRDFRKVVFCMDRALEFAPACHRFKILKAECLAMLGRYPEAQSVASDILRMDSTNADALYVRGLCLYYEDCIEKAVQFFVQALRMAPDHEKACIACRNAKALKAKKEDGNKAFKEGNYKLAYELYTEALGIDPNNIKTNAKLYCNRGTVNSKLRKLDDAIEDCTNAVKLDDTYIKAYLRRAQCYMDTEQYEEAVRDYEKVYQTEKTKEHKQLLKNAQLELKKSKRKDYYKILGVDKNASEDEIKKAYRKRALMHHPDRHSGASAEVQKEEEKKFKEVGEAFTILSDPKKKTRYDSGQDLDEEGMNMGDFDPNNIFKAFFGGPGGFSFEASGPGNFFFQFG
UniProt Q9BSJ8, sequence (Q9BSJ8 whole entry, looked up): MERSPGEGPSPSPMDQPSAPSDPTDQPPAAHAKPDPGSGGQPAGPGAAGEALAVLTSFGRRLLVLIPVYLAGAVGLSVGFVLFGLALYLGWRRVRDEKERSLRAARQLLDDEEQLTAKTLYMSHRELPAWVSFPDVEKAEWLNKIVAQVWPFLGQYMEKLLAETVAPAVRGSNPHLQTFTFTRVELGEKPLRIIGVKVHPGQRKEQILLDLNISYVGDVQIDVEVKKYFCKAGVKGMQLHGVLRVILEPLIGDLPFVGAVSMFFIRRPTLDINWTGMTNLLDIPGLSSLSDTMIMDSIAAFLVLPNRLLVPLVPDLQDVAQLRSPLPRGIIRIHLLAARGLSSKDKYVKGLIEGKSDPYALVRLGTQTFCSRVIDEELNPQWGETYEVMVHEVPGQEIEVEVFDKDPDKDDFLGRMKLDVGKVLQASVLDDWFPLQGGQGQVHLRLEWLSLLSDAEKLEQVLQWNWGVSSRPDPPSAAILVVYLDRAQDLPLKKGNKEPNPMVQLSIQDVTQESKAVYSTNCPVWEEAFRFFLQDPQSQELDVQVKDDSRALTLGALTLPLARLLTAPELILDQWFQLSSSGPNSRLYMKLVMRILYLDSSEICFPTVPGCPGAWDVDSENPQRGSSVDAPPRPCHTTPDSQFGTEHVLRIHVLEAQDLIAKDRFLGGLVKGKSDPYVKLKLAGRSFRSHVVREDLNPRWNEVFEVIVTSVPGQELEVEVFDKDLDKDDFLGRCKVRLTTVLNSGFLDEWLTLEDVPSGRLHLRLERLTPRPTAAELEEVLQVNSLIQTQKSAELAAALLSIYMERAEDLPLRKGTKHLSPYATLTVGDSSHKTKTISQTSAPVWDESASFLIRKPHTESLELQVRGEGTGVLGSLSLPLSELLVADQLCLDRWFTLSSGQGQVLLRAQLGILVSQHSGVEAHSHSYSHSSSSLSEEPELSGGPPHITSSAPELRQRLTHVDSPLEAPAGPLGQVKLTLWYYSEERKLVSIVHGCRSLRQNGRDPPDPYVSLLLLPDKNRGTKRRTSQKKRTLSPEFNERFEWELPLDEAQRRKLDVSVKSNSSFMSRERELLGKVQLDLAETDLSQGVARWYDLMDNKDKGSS
UniProt Q6IAN0, sequence (Q6IAN0 whole entry, looked up): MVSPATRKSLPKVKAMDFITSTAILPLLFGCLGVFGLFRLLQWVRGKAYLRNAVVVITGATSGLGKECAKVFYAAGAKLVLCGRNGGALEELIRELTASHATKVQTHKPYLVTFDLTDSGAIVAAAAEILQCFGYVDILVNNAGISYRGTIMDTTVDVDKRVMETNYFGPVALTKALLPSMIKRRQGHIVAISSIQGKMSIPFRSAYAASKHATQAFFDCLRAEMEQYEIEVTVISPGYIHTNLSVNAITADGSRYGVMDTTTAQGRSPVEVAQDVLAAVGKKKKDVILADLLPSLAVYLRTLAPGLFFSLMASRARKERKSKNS
UniProt P50402, sequence (P50402 whole entry, looked up): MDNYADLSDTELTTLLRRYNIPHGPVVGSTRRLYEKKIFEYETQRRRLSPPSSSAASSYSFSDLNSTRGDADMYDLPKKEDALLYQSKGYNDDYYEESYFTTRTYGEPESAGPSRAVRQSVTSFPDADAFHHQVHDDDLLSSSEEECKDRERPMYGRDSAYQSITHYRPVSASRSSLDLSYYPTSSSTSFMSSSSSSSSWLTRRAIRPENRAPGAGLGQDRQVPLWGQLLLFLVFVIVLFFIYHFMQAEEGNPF

Target | log2 fold change [1] | log2 fold change (crizotinib) | log2 fold change [2] | log2 fold change [3] | log2 fold change (duvelisib) | log2 fold change (gandotinib) | log2 fold change (tozasertib) | log2 fold change [4] | log2 fold change (doramapimod) | log2 fold change (ispinesib)
EXOC4 (UniProt Q96A65) | 0.003 | -0.275 | -0.099 | 0.098 | -0.028 | -0.068 | 0.041 | 0.162 | 0.016 | -0.29
DLD (UniProt P09622) | -0.068 | -0.023 | 0.019 | -0.042 | 0.016 | -0.02 | -0.009 | 0.014 | -0.016 | -0.083
DHRS7B (UniProt Q6IAN0) | 0.066 | 0.194 | 0.003 | -0.08 | 0.097 | -0.232 | 0.033 | 0.105 | -0.006 | 0.367 (active)
ERCC6 (UniProt Q03468) | -0.12 | 0.061 | 0.011 | -0.127 | 0.044 | 0.017 | -0.051 | -0.103 | 0.053 | 0.152
DNAJB12 (UniProt Q9NXW2) | 0.02 | -0.029 | 0.038 | 0.035 | -0.009 | -0.073 | -0.001 | 0.097 | -0.034 | -0.227 (active)
ECH1 (UniProt Q13011) | 0.025 | -0.086 | 0.068 | -0.011 | 0.04 | -0.195 | 0.434 (active) | -0.008 | -0.023 | -0.208
FAM117A (UniProt Q9C073) | -0.039 | -0.166 | -0.013 | -0.132 | -0.119 | -0.053 | -0.12 | 0.067 | 0.017 | 0.024
DPH5 isoform 5 (UniProt Q9H2P9) | 0.017 | 0.092 | 0.072 | -0.046 | 0.077 | -0.011 | -0.01 | -0.01 | -0.025 | 0.076
CTSZ (UniProt Q9UBR2) | -0.001 | -0.007 | 0.021 | -0.033 | -0.037 | 0.03 | -0.015 | -0.037 | 0.05 | -0.481 (active)
ESYT1 isoform 2 (UniProt Q9BSJ8) | 0.021 | -0.134 | -0.076 | 0.069 | 0.014 | 0.024 | -0.017 | 0.11 | 0.083 | -0.265
DCAF13 (UniProt Q9NV06) | -0.086 | 0.067 | -0.538 (active) | 0.273 | -0.105 | 0.221 | 0.007 | -0.033 | 0.173 | -0.1
DYRK1A isoform 2 (UniProt Q13627) | 0.008 | -0.181 | 0.045 | -0.107 | -0.025 | -0.102 | -0.051 | 0.042 | 0.014 | -0.059
EMD (UniProt P50402) | 0.042 | -0.215 (active) | 0.019 | 0.018 | -0.033 | -0.047 | -0.049 | 0.015 | 0.018 | -0.092
DNAJC7 (UniProt Q99615) | 0.027 | -0.014 | 0.048 | -0.028 | 0.019 | -0.088 | -0.021 | 0.095 | -0.057 | 0.001
DHX16 (UniProt O60231) | 0.023 | -0.013 | 0.182 | -0.03 | -0.013 | -0.06 | -0.02 | 0.053 | -0.018 | -0.01
FAM122A (UniProt Q96E09) | 0.077 | -0.032 | -0.267 | -0.042 | 0.059 | -0.015 | 0.038 | -0.015 | 0.014 | 0
FADS3 (UniProt Q9Y5Q0) | 0.042 | -0.237 | 0.198 | 0.055 | 0.079 | -0.058 | -0.042 | 0.073 | -0.013 | -0.311 (active)
DHRS1 (UniProt Q96LJ7) | 0.009 | 0.248 | 0.089 | -0.028 | 0.438 | 0.297 | 0.009 | 0.571 | 0.557 | 0.247
DUS2 (UniProt Q9NX74) | -0.017 | 0.048 | 0.084 | 0.045 | 0.012 | 0.036 | -0.013 | 0.062 | -0.006 | 0.097
DIAPH1 (UniProt O60610) | 0.047 | -0.152 | -0.054 | 0.168 | -0.058 | -0.063 | 0.153 | 0.125 | 0.135 | -0.089
CTSC (UniProt P53634) | 0.042 | -0.037 | -0.015 | -0.062 | 0.018 | 0 | 0.063 | -0.047 | 0.013 | -0.057
CTSA (UniProt P10619) | 0.032 | -0.563 (active) | 0.002 | -0.036 | -0.039 | 0.043 | 0.011 | 0.003 | 0.009 | -0.237 (active)
CTSH (UniProt P09668) | 0.032 | -0.249 (active) | 0.074 | -0.02 | -0.034 | 0.031 | -0.068 | -0.068 | 0.023 | -0.221
EIF2AK1 (UniProt Q9BQI3) | 0.023 | 0.015 | 0.015 | 0.045 | -0.007 | 0.137 | -0.028 | 0.053 | 0.068 | -0.024
EXOSC10 (UniProt Q01780) | 0.126 | 0.043 | 0.063 | -0.015 | 0.09 | 0.527 | -0.118 | -0.138 | 0.097 | -0.441
EXOC5 (UniProt O00471) | -0.02 | -0.279 (active) | -0.017 | 0.015 | 0.005 | -0.129 | 0.014 | 0.101 | 0.008 | -0.342 (active)
EGLN1 (UniProt Q9GZT9) | 0.01 | -0.029 | -0.064 | -0.035 | 0.029 | -0.036 | 0.044 | 0 | -0.014 | -0.04
ELOC (UniProt Q15369) | 0.038 | 0.074 | 0.279 (active) | -0.07 | 0.137 | -0.001 | 0.06 | -0.015 | 0.012 | 0.134
DNM2 (UniProt P50570) | 0.017 | -0.082 | 0.062 | -0.021 | 0.05 | -0.06 | -0.071 | 0.039 | -0.039 | -0.01
DBT (UniProt P11182) | -0.024 | -0.01 | -0.014 | 0.054 | 0.04 | 0.005 | 0.038 | -0.042 | 0.029 | 0.009
